C diff HTS: C. difficile growth inhibition; hit rate 0.25% among 86,000; Clostridium difficile clinical isolate growth, OD600, 24 h; hits give low values; growth activity, negative = inhibition, % at 16 µg/mL (by protocol);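 active means mean growth activity at or below -80% and every replicate also at or below -80%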
Pf Dd2 growth: blocks growth of Plasmodium falciparum Dd2 parasites | P. falciparum Dd2 growth, SYBR Green, 72 h; hits give low values | activity change, % at 10 µM | hit rate 2.3% among 94,000 | AID 1159554; in the data active means activity change below about -80%
Of the large screens only hits and unclear results are named; the others gave an inactive call. Shown are actives, neighbours in structure and some others; about 2.3% of the full set was active somewhere.

COc1cccc(C#Cc2ccc([C@@H]3[C@@H](C#N)N(C(=O)C4CCC4)[C@H]3CO)cc2)c1	none
C[C@@H]1CN([C@@H](C)CO)C(=O)c2cccc(NC(=O)Nc3ccc4c(c3)OCO4)c2O[C@@H]1CN(C)C(=O)Nc1ccc2c(c1)OCO2	Pf Dd2 growth -89.6
COc1ccc2c3c(n(C)c2c1)[C@@H](CO)N(C(=O)NC1CCCC1)CC31CN(C)C1	none
C[C@H]1CCCCO[C@H](CN(C)C(=O)Nc2ccc(C(F)(F)F)cc2)[C@@H](C)CN([C@@H](C)CO)C(=O)c2cc(NC(=O)C3CCCCC3)ccc2O1	Pf Dd2 growth -84.4
C[C@H]1CN([C@@H](C)CO)S(=O)(=O)c2ccc(C#Cc3ccncc3)cc2O[C@H]1CN(C)S(=O)(=O)c1ccc(F)cc1	Pf Dd2 growth -89.4
COc1ccc(S(=O)(=O)N(C)C[C@@H]2Oc3ccc(NS(=O)(=O)c4ccc(C)cc4)cc3CC(=O)N([C@H](C)CO)C[C@@H]2C)cc1	none
C[C@H](CO)N1C[C@H](C)[C@H](CN(C)S(=O)(=O)c2ccc(F)cc2)Oc2ccc(NS(=O)(=O)c3ccc(Cl)cc3)cc2C1=O	Pf Dd2 growth -93
C[C@@H]1CN([C@@H](C)CO)C(=O)c2ccccc2-c2ccccc2CO[C@@H]1CN(C)C(=O)Nc1cccc(Cl)c1Cl	none
COc1ccccc1-c1cccc(-c2nc(C(=O)Nc3nccs3)cc3c2[C@@H](CCO)N(C(C)=O)C3)c1	none
O=C(NCC[C@H]1CC[C@H](NC(=O)C2CC2)[C@H](CO)O1)Nc1ccc(C(F)(F)F)cc1	none
C[C@H]1CN([C@@H](C)CO)C(=O)c2c(c3ccccc3n2C)-c2ccccc2CO[C@H]1CN(C)Cc1ccc(F)cc1	none
O=C(O)C[C@H]1C[C@@H]2c3cc(NC(=O)Nc4ccc(F)cc4)ccc3O[C@@H]2[C@H](CO)O1	none
Cc1noc(C)c1S(=O)(=O)Nc1cccc2c1O[C@H](CN(C)S(=O)(=O)c1ccc(F)cc1)[C@H](C)CN([C@@H](C)CO)C2=O	none
C[C@@H]1CCCCO[C@H](CN(C)S(C)(=O)=O)[C@@H](C)CN([C@H](C)CO)C(=O)c2cc(NS(C)(=O)=O)ccc2O1	none
COCCNC(=O)C[C@H]1CC[C@@H]2[C@H](COC[C@@H](O)CN2Cc2ccc(Cl)c(Cl)c2)O1	none
Cc1noc(C)c1S(=O)(=O)N(C)C[C@@H]1OCCCC[C@@H](C)Oc2ccc(NC(=O)NC3CCCCC3)cc2C(=O)N([C@@H](C)CO)C[C@@H]1C	none
COc1ccc(NC(=O)Nc2ccc3c(c2)C(=O)N([C@H](C)CO)C[C@H](C)[C@H](CN(C)C(=O)Nc2ccc(C(F)(F)F)cc2)O3)cc1	none (no result: C diff HTS)
C[C@H]1CN([C@@H](C)CO)C(=O)c2cc(NC(=O)CCC(F)(F)F)ccc2O[C@@H]1CN(C)Cc1ccc(Cl)c(Cl)c1	none
Cc1ccc(S(=O)(=O)N[C@@H]2CC[C@@H](CC(=O)NC3CCCCC3)O[C@H]2CO)cc1	none
O=C(N[C@H]1CC[C@@H](CCn2cc(-c3ccccc3)nn2)O[C@@H]1CO)c1cnccn1	none
C[C@H]1CN([C@@H](C)CO)C(=O)c2cccc(NS(=O)(=O)c3cn(C)cn3)c2O[C@@H]1CN(C)C(=O)NC1CCCCC1	none
C[C@@H]1CN([C@@H](C)CO)C(=O)c2cc(NS(=O)(=O)c3ccc(F)cc3)ccc2O[C@@H](C)CCCCO[C@H]1CN(C)C(=O)Nc1cccc2ccccc12	Pf Dd2 growth -86
O=C(c1cnccn1)N1CC(=O)N2[C@@H](CO)[C@@H](c3ccc(C#CCc4ccccc4)cc3)[C@@H]2C1	Pf Dd2 growth -83
C[C@H](CO)N1C[C@H](C)[C@H](CN(C)C(=O)Nc2cccc3ccccc23)OCCCC[C@H](C)Oc2ccc(NC(=O)c3ccccc3)cc2C1=O	none
Cc1noc(C)c1S(=O)(=O)Nc1ccc2c(c1)CC(=O)N([C@H](C)CO)C[C@@H](C)[C@H](CN(C)Cc1ccc(C(F)(F)F)cc1)O2	none
C[C@@H]1CCCCO[C@H](CN(C)C(=O)NC2CCCCC2)[C@@H](C)CN([C@H](C)CO)C(=O)c2cc(NC(=O)Nc3cccc4ccccc34)ccc2O1	none
C[C@H](CO)N1C[C@H](C)[C@H](CN(C)C(=O)Cc2ccccc2)OCCCC[C@H](C)Oc2ccc(NC(=O)Nc3ccc(F)cc3)cc2C1=O	none
CCCNC(=O)N1[C@@H](C#N)[C@H](c2ccc(C3=CCCCC3)cc2)[C@@H]1CO	none
O=C(Cc1ccccc1)N1CC(=O)N2[C@H](CO)[C@@H](c3ccc(C#CCc4ccccc4)cc3)[C@H]2C1	none
O=C(C[C@@H]1CC[C@@H]2[C@H](COC[C@@H](O)CN2Cc2nccs2)O1)NCc1ccc(Oc2ccccc2)cc1	none
C[C@@H]1CCCCO[C@@H](CN(C)C(=O)Nc2ccc(C(F)(F)F)cc2)[C@@H](C)CN([C@@H](C)CO)C(=O)c2cc(NC(=O)C3CCCCC3)ccc2O1	Pf Dd2 growth -92.3
C[C@@H]1CN([C@@H](C)CO)C(=O)c2c(c3ccccc3n2C)-c2ccccc2CO[C@H]1CN(C)C(=O)c1cc(Cl)cc(Cl)c1	Pf Dd2 growth -82.7
C[C@@H]1CCCCO[C@H](CN(C)C(=O)Nc2cccc3ccccc23)[C@@H](C)CN([C@@H](C)CO)C(=O)c2cc(NC(=O)c3ccccc3)ccc2O1	Pf Dd2 growth -82
C[C@H]1CCCCO[C@H](CN(C)C(=O)CCCN(C)C)[C@@H](C)CN([C@@H](C)CO)C(=O)c2cc(NC(=O)Nc3ccc(C(F)(F)F)cc3)ccc2O1	none (no result: C diff HTS)
O=C(C[C@@H]1CC[C@H](NC(=O)Nc2ccccc2)[C@@H](CO)O1)NCc1cccc(F)c1	none
COc1cccc(C#Cc2ccc([C@@H]3[C@@H](CO)N(C(=O)C4CCCC4)[C@H]3C#N)cc2)c1	Pf Dd2 growth -83
COc1ccc2c3c(n(C)c2c1)[C@@H](CO)N(Cc1ccc(F)cc1)CC31CCN(CC2CC2)CC1	Pf Dd2 growth -86.5
C[C@H]1CN([C@@H](C)CO)S(=O)(=O)c2ccc(C#Cc3ccc(F)cc3)cc2O[C@H]1CN(C)S(=O)(=O)c1ccc(F)cc1	none
C[C@@H]1CN([C@H](C)CO)C(=O)c2c(c3ccccc3n2C)-c2ccccc2CO[C@H]1CN(C)C(=O)c1cc(Cl)cc(Cl)c1	none
O=C(C[C@H]1C=C[C@H](NS(=O)(=O)c2ccc(F)cc2)[C@@H](CO)O1)NC1CCCCC1	none (no result: C diff HTS)
COc1ccc(S(=O)(=O)N(C)C[C@@H]2OCCCC[C@H](C)Oc3ccc(NC(=O)Nc4c(C)noc4C)cc3C(=O)N([C@H](C)CO)C[C@@H]2C)cc1	none
C[C@@H]1CN([C@@H](C)CO)C(=O)c2cccc(NC(=O)C3CCCCC3)c2O[C@@H]1CN(C)C	none
C[C@@H]1CCCCO[C@@H](CN(C)C(=O)Nc2cccc3ccccc23)[C@@H](C)CN([C@H](C)CO)C(=O)c2cc(NC(=O)Nc3ccc4c(c3)OCO4)ccc2O1	Pf Dd2 growth -87.4
C[C@H]1CN([C@@H](C)CO)C(=O)c2cccc(NC(=O)CCCCCC(=O)Nc3ccccc3N)c2O[C@H]1CN(C)CC1CCCCC1	Pf Dd2 growth -83
O=C(Nc1ccc(F)cc1)N[C@@H]1CC[C@H](CCNS(=O)(=O)c2ccccc2F)O[C@H]1CO	none (no result: Pf Dd2 growth)

Screening results deposited in PubChem BioAssay by Broad Institute.
